The campaign covered roughly 230,000 compounds. About 3,600 (1.6%) were called active. Roughly 15% stayed inconclusive and do not appear here. Calls come from the whole dose curve; as a rule, active = well fitted inhibition curve with a large enough effect (not every such curve was filed as active); inconclusive = small, poorly fitted or top-dose-only effect, or another doubt; inactive = no such curve, though single readings can be large or run the other way. The entries come from a sample that favours actives as a whole.
The compounds below were run against Lysine-specific demethylase 4E (Homo sapiens) (UniProt B2RXH2) (assay: qHTS Assay for Inhibitors of Human Jumonji Domain Containing 2E (JMJD2E)). Conditions: JMJD2E catalytic domain, FDH-coupled NADH fluorescence (FDH is formaldehyde dehydrogenase); series mostly up to 57.1 µM.
Chain of Lysine-specific demethylase 4E (Homo sapiens) (B2RXH2 1-337 limits assumed): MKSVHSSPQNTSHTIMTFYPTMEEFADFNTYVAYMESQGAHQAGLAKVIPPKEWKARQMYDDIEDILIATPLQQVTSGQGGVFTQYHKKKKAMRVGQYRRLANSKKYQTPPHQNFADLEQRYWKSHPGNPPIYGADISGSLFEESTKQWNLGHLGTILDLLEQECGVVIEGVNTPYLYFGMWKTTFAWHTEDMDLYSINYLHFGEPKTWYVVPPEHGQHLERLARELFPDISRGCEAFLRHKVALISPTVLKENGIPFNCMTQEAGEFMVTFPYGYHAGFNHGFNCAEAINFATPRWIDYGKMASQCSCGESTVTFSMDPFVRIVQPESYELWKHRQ
From the text: Assay Provider: Structural Genomics Consortium [SGC] Screening Center PI: Austin, C.P. Screening Center: NIH Chemical Genomics Center [NCGC] The fine interplay among methylation states of several lysine residues on the tails of histone proteins is a major determinant of the transcriptional state of the associated DNA coding regions and is commonly referred to as the histone code. Histone lysine demethylases catalyze the removal of methyl groups from methylated lysine sidechains on histones H3 and H4, thus antagonizing the reactions catalyzed by histone lysine methyltransferases. […] In search for novel inhibitors of JMJD2E demethylase, a member of the largest set of histone demethylases belonging to the Fe(II) and 2-oxoglutarate oxygenase (2OG) superfamily, we performed a quantitative high-throughput screen (Inglese 2006) by using an assay which utilizes a trimethylated peptide substrate corresponding to a fragment of histone H3 (sequence ARKme3STGGK) with detection of the formaldehyde co-product in real time by a formaldehyde dehydrogenase (FDH) coupled reaction. FDH catalyzes oxidation of formaldehyde to formic acid with the concomitant reduction of the non-fluorescent beta-nicotinamide adenine dinucleotide hydrate (NAD+) cofactor to the fluorescent NADH co-product. References: Inglese, J., Auld, D., Jadhav, A., Johnson, R., Simeonov, A., Yasgar, A., Zheng, W. and Austin, C. Proc Natl Acad Sci USA 2006, 103, 11473-11478. N. R. Rose, S. S. Ng, J. Mecinovic, B. M. Lienard, S. H. Bello, Z. Sun, M. A. McDonough, U. Oppermann and C. J. Schofield, J Med Chem, 2008, 51, 7053-7056. Sakurai, M., Rose, N., Schultz, L., Quinn, A., Jadhav, A., Ng, S., Oppermann, U., Schofield, C.J. and Simeonov, A. Mol BioSystems 2009, in press. S. Michael, D. Auld, C. Klumpp, A. Jadhav, W. Zheng, N. Thorne, C. Austin, J. Inglese and A. Simeonov, Assay Drug Dev Technol, 2008, 6, 637-657.
Reagents and Controls: Ferrous ammonium sulfate, (+)-sodium L-ascorbate, beta-nicotinamide adenine dinucleotide hydrate (NAD+), Tween-20, formaldehyde dehydrogenase from P. putida (FDH), and disodium 2-oxoglutarate were from Sigma (St. Louis, MO). Black solid-bottom 384-well or 1,536-well assay plates were from Greiner Bio-One (Monroe, NC). Enzyme was supplied by Prof. Udo Oppermann, SGC-Oxford. The catalytic domain of human JMJD2E (residues 1-337) was produced as an N-terminally His6-tagged protein in E. coli, and purified by Ni-affinity chromatography and size-exclusion chromatography, and stored in HEPES 50 mM/ NaCl 500 mM pH 7.5, as reported in Rose 2008. The trimethylated histone peptide substrate ARK(me3)STGGK was synthesized and HPLC-purified by the Tufts University Core Facility (Boston, MA). Substrate solution (Sakurai 2009) contained 50 uM ARK(me3)STGGK, 0.00025 U/uL FDH, 50 uM 2-oxoglutarate, 250 uM NAD+, 1 mM ascorbate, and 10 uM ferrous ammonium sulfate. Controls and plate map: Buffer (150 mM HEPES pH 7.5 containing 0.01% Tween-20) in columns 3 and 4 as negative control (no enzyme) and 100 nM JMJD2E final concentration in columns 1,2, and 5-48. Assay Steps: Enzyme and buffer solutions (3 uL) were dispensed into a 1,536-well Greiner black solid-bottom assay plate. The library compounds (23 nL) were transferred using a Kalypsys pintool equipped with 1,536-pin array. The plate was incubated at room temperature (15 min), and then a 1 uL aliquot of substrate solution was added to initiate the reaction. The plate was transferred to ViewLux imager where an initial reading using standard UV optics (Ex 340 nm, Em 450 nm) was obtained. The plate was then removed from the reader, incubated for 30 minutes at room temperature, and returned to the reader for a second fluorescence reading. A fully automated robotic screening system (Kalypsys Inc, San diego, CA) was used to perform the above steps as described previously (Michael 2008). […]
Note: nearly all actives have a fitted effect of over 50% in size.
Potency is the fitted concentration of half-maximal effect.

Potency, active:
O=C(CSc1nnnn1-c1ccc(O)cc1)N1N=C(c2ccc3ccccc3c2)CC1c1ccccc1 (stereo not given) 1.41 µM, Cc1c(CCOC(=O)CC23CC4CC(CC(C)(C4)C2)C3)sc[n+]1Cc1ccc([N+](=O)[O-])cc1 10 µM, COc1cccc([C@@H]2Oc3ccc(Br)cc3C(=O)[C@H]2OC(=O)NCCc2ccc(OC)c(OC)c2)c1 14.1 µM, C/C(=N\NC(=O)c1ccc(C)cc1)C1C(=O)c2ccccc2C1=O 25.1 µM, CSc1n[nH]c(=S)n1N 31.6 µM, Oc1ccc2ccccc2c1N=Nc1nccs1 28.2 µM, CCCc1nc2ccccc2c(=O)n1/N=C/c1ccc(O)c(O)c1 12.6 µM, O=c1nc2s/c(=C\c3ccco3)c(=O)n2nc1Cc1ccccc1 15.8 µM, O=C(N/N=C/c1ccccc1O)/C(=C/c1ccccc1)CCO 20 µM, O=[N+]([O-])c1ccc(C=Nc2ccc(Cl)cc2Cl)s1 22.4 µM, CC(C)C1N=C2c3ccccc3N=C(SCC(=O)c3ccc(O)c(O)c3)N2C1=O (stereo not given) 25.1 µM

Potency, inactive:
CC(C)(C)c1cc(C(=O)N/N=C/c2ccc([N+](=O)[O-])s2)n[nH]1, CN1CCN(C2=NCCO2)CC1, Cc1noc(C)c1COC(=O)COc1ccc(-c2ccccc2)cc1, O=C1CCCC(O)=C1N=Nc1ccc(S(=O)(=O)N2CCOCC2)cc1, O=C(O)c1ccc(NC(=O)c2cn(-c3ccccc3)nc2-c2ccc(Cl)cc2)cc1, Oc1ccc(/C=N/Nc2nc(-c3ccccc3F)nc3ccccc23)c(O)c1, S=c1[nH]nc(COc2ccccc2)n1-c1ccccc1, Cc1ccc(NC(=S)NCCN2CCOCC2)cc1, O=c1c(-c2ccccc2)cnc2n1CCS2, COCCNc1nc(-c2ccccc2)nc2c1oc1ccccc12, Cc1oc(C(N)=O)cc1COc1ccc(C(N)=O)cc1, Cc1ccc(SCc2c(C(=O)N/N=C/C3CC=CCC3)nnn2-c2nonc2N)cc1 (stereo not given), COc1ccc(CCNC(=O)CCCCn2c(=O)[nH]c3ccccc3c2=O)cc1OC, O=C(NCc1ccco1)O[C@@H]1C(=O)c2cc(Br)ccc2O[C@H]1c1ccc2c(c1)OCO2, CCC(C)(C)NC(=O)C1c2ccccc2Oc2ccccc21, Cc1ccc(NC(=O)COc2ccc(-n3ccnc3)cc2)cc1Cl, O=c1[nH]c2cccnc2n1-c1ccc([N+](=O)[O-])cc1, CCOC(=O)COc1cc(O)c2c(=O)cc(-c3ccccc3)oc2c1, Cc1cc(=O)[nH]c(SCC(N)=O)c1C#N, O=C(CCCN1C(=O)/C(=C/c2ccco2)SC1=S)Nc1ccccc1, O=C(CSc1nc2ccccc2o1)N/N=C/c1ccccc1C(=O)O, CC(OC(=O)c1ccc(NS(=O)(=O)c2ccc3[nH]c(=O)[nH]c3c2)cc1)C(=O)Nc1cccc(Cl)c1Cl (stereo not given), CCn1cc(C(=O)NCC2CCCO2)c(=O)c2cc(S(=O)(=O)N3CCCCC3)ccc21 (stereo not given), Oc1[nH]c2ccc(Br)cc2c1N=Nc1nn[nH]n1, CCOCCCNCc1cc(Br)ccc1OCC, CC(C)(C)C(=O)Nc1c(Br)c(C2CC2)nn1-c1ccccc1, Cc1ccc(C(=O)NC(=S)NCCN2CCOCC2)cc1, CC(C)(C)C(=O)/C(C#N)=C/c1ccc(O)cc1, O=C(CCN1CCCCC1)N=Nc1c(O)[nH]c2ccccc12, O=C(COC(=O)c1ccc(S(=O)(=O)Nc2ccccc2)cc1)NCC1CCCO1 (stereo not given), Oc1c(C=Nc2cccc3nsnc23)ccc2ccccc12, Cc1coc(C)c1C(=O)CC1(O)C(=O)N(C)c2ccc(Cl)cc21 (stereo not given), CCOc1ccc(/C=N/NC(=O)CSc2ccccn2)cc1O, CCn1c2ccccc2c2cc(NC(=O)Nc3ccc([N+](=O)[O-])cc3C)ccc21, Nc1nc(Sc2ncccc2[N+](=O)[O-])n[nH]1, COc1ccc(OC)c(-n2c(-c3ccn[nH]3)n[nH]c2=S)c1, Cc1ccc(CN2CCN(Cc3cn(C)nc3-c3ccccc3)CC2CCO)o1 (stereo not given), Cc1c(C)c(C)c2[nH]c(=S)[nH]c2c1C, COc1ccc(N2CCN(Cc3nnc(-c4ccccc4)o3)CC2)cc1, Cc1nnc(N/N=C/c2cccs2)[nH]c1=O, O=C(NNS(=O)(=O)c1ccccc1)c1cnn(-c2ccc(Cl)cc2)c1C(F)(F)F, Nc1ccc(N=Nc2ccccc2Cl)c(N)n1, NC(=O)C1=C[C@H](c2csc3ccccc23)C[C@H](OCc2ccc(CO)cc2)O1, C=CCc1ccc(OCC(O)CN2CCN(Cc3ccccc3)CC2)c(OC)c1 (stereo not given)

— PubChem BioAssay AID2147 (National Center for Advancing Translational Sciences (NCATS), 2009)
